From PubChem BioAssay
Sm TGR inh – blocks Schistosoma mansoni thioredoxin glutathione reductase; Q962Y6; purified TGR, DTNB reduction, TNB absorbance 405 nm; Potency, µM (top dose mostly 114 µM), most hits filed as inhibitors; 360,000 compounds, 3% hits; AID 485364; note: nearly all actives have a fitted effect of over 60% in size
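TGR 20 nM + NADPH 100 uM (dispensed conc.), cpd preinc 15 min RT; start with NADPH (500 uM addition) then DTNB (15 mM addition). Kinetic TNB absorbance, 405 nm filter. Four-parameter Hill fit across titration.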
AMA1-RON2 inh – disrupts binding of P. falciparum AMA1 to RON2. AlphaScreen AMA1-biotinylated RON2 peptide binding. Potency, µM (doses to about 58.2 µM), actives largely listed as inhibitors. 360,000 compounds, 0.2% hits. AID 720542; note: nearly all actives have a fitted effect of over 45% in size
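AMA1 (3D7) with his tag at 25 nM final met compounds first, then biotinylated RON2 peptide at 25 nM; detection used donor plus acceptor beads, 10 µg/mL apiece, read by AlphaScreen after 30 min at room temperature.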
NS1 inh – blocks influenza NS1 protein function; Potency, µM (top dose mostly 46.1 µM); AID 2326; 270,000 compounds, 0.4% hits; calls by dose curve; note: actives are rising curves; nearly all actives have a fitted effect of over 50% in size
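Compounds were scored for reversing the slow growth caused by influenza A NS1 in S. cerevisiae, measured by optical density at 600 nm. Assay medium contained 2% galactose at pH 6.0; NS1-free yeast of the same strain were the positive control.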
Pf growth 96h – P. falciparum growth inhibition at 96 hour, primary screen for plastid delayed-death inhibitors | P. falciparum luciferase reporter growth, 96 h | 320,000 compounds, 6.9% hits | Potency, µM (series often up to 28.7 µM), most hits filed as inhibitors
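Compounds incubated with erythrocytes infected by luciferase-expressing P. falciparum (2% hematocrit, 0.05% parasitemia final) for 96 hours, 37 C in 5% CO2. Growth inhibition scored as decreased luciferase luminescence.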
Pf growth 48h – inhibits P. falciparum growth in the first generation, 48 h; P. falciparum luciferase growth in erythrocytes, 48 h; 310,000 compounds, 5.9% hits; Potency, µM (series often up to 28.7 µM), most hits filed as inhibitors
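Read-out is firefly luciferase luminescence from an integrated reporter in P. falciparum, so falling signal marks reduced parasite growth. Infected erythrocytes were at 2% hematocrit and 0.1% parasitemia (final) in Albumax-supplemented RPMI 1640.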
Flu NS1 inh – validation of influenza NS1 protein function inhibitors | shares compounds with NS1 inh | influenza NS1 function cell assay, 15-point titration | activity change, negative = inhibition, % at 32.9 µM | 1,400 tested, under 10 active | AID 492980; calls by dose curve
PR8 titer – reduces influenza A/PR/8/34 replication in MDCK cells; AID 504647; virus titer (log TCID50), log10 TCID50 at 5 µM; 95 compounds, 30% hits; MDCK infected influenza A/PR/8/34, virus titer TCID50; stronger effect = lower value; shares compounds with NS1 inh; call rule not given here
Large screens that a line does not name were inactive (follow-up assays come after a bar, where shown). Sampled rows, rich in hits. Any-hit rate of the full collection: about 11%. Unless noted, calls come from the whole dose curve; as a rule, active = well fitted curve in the direction sought with a large enough effect; inconclusive = small, poorly fitted or top-dose-only effect, or another doubt; inactive = no such curve, though single readings can be large; an effect the other way counts as inactive or inconclusive.

CCCN(CCC)CCNC(=O)c1sc2nc3n(c(=O)c2c1C)CCCCC3	none (no result: AMA1-RON2 inh, NS1 inh, Pf growth 96h, Pf growth 48h)
CC1CC(C)CN(S(=O)(=O)N2CCCC(C(=O)NCc3ccccc3Cl)C2)C1 (stereo not given)	Sm TGR inh inconclusive, NS1 inh inconclusive | Flu NS1 inh inactive | PR8 titer inactive
Cn1c(N2CCOCC2)c(/C=N/O)c2ccccc21	none (no result: Sm TGR inh)
C[C@H](CO)N1C[C@H](C)[C@H](CN(C)C(=O)Nc2ccc(C(C)(C)C)cc2)OCc2cnnn2CCCC1=O	none (no result: Sm TGR inh, NS1 inh, Pf growth 96h, Pf growth 48h)
CCCCC1=CC2=CC(=O)C(C)(OC(=O)CC)C(=O)C2=CN1CCc1ccccn1 (stereo not given)	NS1 inh inconclusive, Pf growth 96h inconclusive, Pf growth 48h inconclusive | Flu NS1 inh inactive
Cc1cc(C)c2oc(C(=O)Nc3c(C(=O)c4ccccc4)oc4ccccc34)cc(=O)c2c1	none (no result: AMA1-RON2 inh, NS1 inh, Pf growth 96h, Pf growth 48h)
CCN(CC)S(=O)(=O)c1cccc(C(=O)NCCCn2ccnc2)c1	none
Cc1nn(C)c2c1c(C(F)(F)F)cc(=O)n2C(C)C(=O)Nc1ccccc1F (stereo not given)	none (no result: AMA1-RON2 inh, NS1 inh, Pf growth 96h, Pf growth 48h)
Cc1ccc(CNC(=O)c2cc(-c3ccc(Cl)cc3)on2)cc1	none (no result: AMA1-RON2 inh, NS1 inh, Pf growth 96h, Pf growth 48h)
O=C(c1ccccc1)c1ccc(OCC(=O)N2CCOCC2)cc1	none (no result: NS1 inh)
Cc1ccnc(NC(=O)CCC(=O)N(CC(=O)NC2CCCCC2)c2ccc3c(c2)OCO3)c1	NS1 inh 22µM | Flu NS1 inh inactive
CCCCC(C(=O)O)C(C)CC(=O)Nc1ccn(-c2ccccc2)n1 (stereo not given)	NS1 inh 2.82µM | Flu NS1 inh inactive
O=C(Cc1ccc(Cl)c(Cl)c1)Nc1ccccc1N1CCOCC1	none (no result: NS1 inh)
COc1ccccc1N1CCN(C(=O)c2c(C)cc(=O)oc2C)CC1	none (no result: Pf growth 96h)
O=C(NCCCN1CCOCC1)C1CCN(S(=O)(=O)c2cccc(C(F)(F)F)c2)CC1	none (no result: NS1 inh)
Cc1ccc(-n2nc3c(c2NC(=O)/C=C\c2ccc4c(c2)OCO4)CSC3)c(C)c1	NS1 inh 8.9µM, Pf growth 96h 13µM, Pf growth 48h inconclusive | Flu NS1 inh inactive
COc1ccc(CCNC(=O)c2ccc(-n3c(C)cc4c3CCC(C)C4)cc2)cc1OC (stereo not given)	none (no result: AMA1-RON2 inh, NS1 inh, Pf growth 96h, Pf growth 48h)
CCCCn1nnnc1C1(C)CCC(=O)N1CCc1ccccc1F (stereo not given)	none (no result: Sm TGR inh, NS1 inh, Pf growth 96h, Pf growth 48h)
O=C1c2cc(O)c(O)cc2OC(c2ccc(O)c(O)c2)C1O (stereo not given)	none (no result: Sm TGR inh, NS1 inh, Pf growth 96h, Pf growth 48h)
CCOc1ccc(NC(=O)C2CC(=O)N(Cc3ccco3)C2)cc1 (stereo not given)	none (no result: NS1 inh)
COc1cccc(NC(=O)C(Sc2nnc(Nc3ccccc3C)s2)c2ccccc2)c1 (stereo not given)	NS1 inh 5µM, Pf growth 96h 6.6µM, Pf growth 48h inconclusive | Flu NS1 inh inactive
Cc1onc(-c2ccccc2)c1C(=O)Nc1cccnc1	NS1 inh 6.31µM, Pf growth 96h inconclusive | Flu NS1 inh inactive
CC(C)C[C@H](NC(=O)c1nc[nH]c1C(=O)NCc1ccc(CNC(=O)OC(C)(C)C)cc1)C(=O)OC(C)(C)C	NS1 inh 8.9µM, Pf growth 96h inconclusive, Pf growth 48h inconclusive | Flu NS1 inh inactive
Nc1cc(=O)nc(SCC(=O)N2CCN(c3ccccc3)CC2)n1-c1ccc(F)cc1	Pf growth 48h inconclusive
CCCc1cc(=O)[nH]c(SCC(=O)N2CCN(S(=O)(=O)c3ccccc3)CC2)n1	Pf growth 96h inconclusive
CCCOP(=O)(c1ccc(N(C)C)cc1)C(Nc1ccccc1)c1ccc(N(C)C)cc1 (stereo not given)	NS1 inh 20µM, Pf growth 96h 8.3µM, Pf growth 48h 2.6µM | Flu NS1 inh inactive
CCCc1nc2ccccc2c(=O)n1-c1c(C)n(C)n(-c2ccccc2)c1=O	NS1 inh 4.5µM (no result: Pf growth 96h) | Flu NS1 inh inactive
CCOC(=O)N1CCN(S(=O)(=O)N2CCCC(C(=O)NCc3ccc(OC)cc3)C2)CC1 (stereo not given)	NS1 inh inconclusive | Flu NS1 inh inactive
Cc1[nH]ccc(=O)c1OCc1c(Cl)cccc1Cl	none
O=C(NC1CCCCC1)c1nc(C2CCNCC2)oc1-c1ccccc1	none (no result: Sm TGR inh, NS1 inh, Pf growth 96h, Pf growth 48h)
Cc1ccc(Nc2nnc(SCC(=O)c3c(N)n(C4CC4)c(=O)[nH]c3=O)s2)cc1C	Pf growth 96h inconclusive (no result: NS1 inh)
CCOC(=O)Nc1ccc2c(CN3CCN(S(=O)(=O)c4ccccc4)CC3)cc(=O)oc2c1	NS1 inh 8.9µM, Pf growth 96h 6.6µM, Pf growth 48h 9.3µM | Flu NS1 inh inactive
CC(C)(C)NC(=O)NC(=O)CN1CCN(c2cccc(Cl)c2)CC1	NS1 inh 7.9µM, Pf growth 96h inconclusive, Pf growth 48h inconclusive | Flu NS1 inh inactive | PR8 titer inactive
Cc1ccc(CN(C)C(=O)CN2C(=O)NC3(CCCc4ccccc43)C2=O)c(C)c1 (stereo not given)	Pf growth 48h inconclusive (no result: NS1 inh)
Cc1onc(-c2ccccc2Cl)c1C(=O)Nc1nnc(-c2cccc([N+](=O)[O-])c2)s1	NS1 inh 10µM, Pf growth 96h inconclusive, Pf growth 48h inconclusive | Flu NS1 inh inactive
Cc1cc(=O)[nH]c(N/N=C/c2c(O)n(-c3ccccc3)c(=O)c3ccccc23)n1	NS1 inh 10µM | Flu NS1 inh inactive
CCOC(=O)C1=C(C)N(CCCCCC(=O)O)C(=O)NC1c1ccccc1Cl (stereo not given)	NS1 inh inconclusive | Flu NS1 inh inactive
Oc1c(Br)cc(Br)cc1/C=N/NC(=S)N[C@H]1CC2C=CC1C2 (stereo not given in full)	Pf growth 96h inconclusive, Pf growth 48h inconclusive
CC(C)(C)OC(=O)NCCOC(=O)c1[nH]cnc1C(=O)NCc1ccccc1	Pf growth 96h inconclusive, Pf growth 48h inconclusive (no result: NS1 inh)
C/C=C(/C)C(=O)O[C@H]1C(C)=C2C([C@@H]1OC(=O)CCCCCCC)[C@@](C)(OC(C)=O)C[C@@H](OC(=O)CCC)[C@@]1(O)[C@H]2OC(=O)[C@@]1(C)O (stereo not given in full)	NS1 inh 8.9µM (no result: Sm TGR inh, AMA1-RON2 inh, Pf growth 96h, Pf growth 48h) | Flu NS1 inh inactive
CC[C@@]12C(=O)N(c3cccc(F)c3)C(=O)N1[C@H](c1ccc(Br)cc1)[C@@H]1C(=O)N(C(C)(C)C)C(=O)[C@@H]12	Pf growth 96h inconclusive (no result: NS1 inh)
